HP1b binding inh: HTS for Inhibitors of HP1-beta Chromodomain Interactions with Methylated Histone Tails; Chromobox protein homolog 1 (Homo sapiens), P83916; AlphaScreen HP1-beta / biotin-H3K9me3 peptide binding; Potency, µM (top dose mostly 114 µM), for inactives: at the highest dose activity change, negative = inhibition, most hits filed as inhibitors; 390,000 compounds, 0.56% hits; AID 540317, 2011; note: nearly all actives have a fitted effect of over 70% in size
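HP1-beta protein (50 nM final) preincubated 30 min at room temperature with biotinylated H3(1-18)K9me3 peptide (50 nM) in PBS pH 7.4, 0.01% Tween-20, then compound added for 30 min. AlphaScreen streptavidin donor/nickel chelate acceptor beads (10 ug/mL final), 30 min dark, luminescence read.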
BAZ2B block: qHTS Assay for Inhibitors of BAZ2B | Bromodomain adjacent to zinc finger domain protein 2B (Homo sapiens), Q9UIF8 | AlphaScreen BAZ2B-H3K14Ac peptide displacement | Potency, µM (series often up to 114 µM), without a hit: top-dose activity change, negative = inhibition, actives largely listed as inhibitors | 360,000 compounds, 4.4% hits; note: % is set by controls: 0 for no effect and ±100 for the full control effect; nearly all actives have a fitted effect of over 60% in size
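AlphaScreen luminescence quantifies BAZ2B engagement of H3K14Ac peptide; the protein and biotinylated peptide are both at 50 nM final, buffer PBS pH 7.4 with 0.01% Tween-20, all steps at room temperature.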
G9a inh: qHTS Assay for Inhibitors of Histone Lysine Methyltransferase G9a; G9a H3K9 monomethylation, AlphaScreen, 2 h; Potency, µM (series often up to 102 µM), without a hit: top-dose activity, negative = inhibition, actives largely listed as inhibitors; 350,000 compounds, 8.8% hits; AID 504332, 2011; note: % is set by controls: 0 for no effect and ±100 for the full control effect; nearly all actives have a fitted effect of over 75% in size
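Readings reflect AlphaScreen signal from monomethyl-H3K9 antibody detection. HMT at 20 nM; substrate b-H3K9 500 nM; cofactor SAM 20 uM; 2 h RT reaction; compounds tested as titrations in qHTS with 15 min preincubation.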
JMJD2A Tudor: qHTS Assay for Inhibitors of JMJD2A-Tudor Domain; Lysine-specific demethylase 4A (Homo sapiens), O75164; AlphaScreen JMJD2A-Tudor / H3K4me3 peptide binding; Potency, µM (titrated, usually from 114 µM), inactives show at the top dose activity change, negative = inhibition, hits mostly inhibitors; 390,000 compounds, 4.4% hits; AID 504339, 2011; note: % is set by controls: 0 for no effect and ±100 for the full control effect; nearly all actives have a fitted effect of over 50% in size
L3MBTL1 inh: qHTS Assay for the Inhibitors of L3MBTL1; Lethal(3)malignant brain tumor-like protein 1 (Homo sapiens), Q9Y468; AlphaScreen L3MBTL1–H3K9me1 peptide binding; Potency, µM (series often up to 57.1 µM), for inactives: at the highest dose activity, negative = inhibition, actives largely listed as inhibitors; 230,000 compounds, 0.66% hits; AID 485360, 2010; note: % is set by controls: 0 for no effect and ±100 for the full control effect; nearly all actives have a fitted effect of over 60% in size
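AlphaScreen proximity signal between nickel-chelate acceptor and streptavidin donor beads (final 10 ug/mL) reports binding of 50 nM L3MBTL1 to 75 nM biotin-H3 K9me1 peptide; complex incubated with compounds 30 min at room temperature; cefsulodin titration as control.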
The depositor's hits bear a star; ? = inconclusive; . = no result shown; ! = not confirmed by another sample; [ ] = another dose, or the depositor's remark. Rows were chosen to be rich in hits. Some 11% of all compounds tested hit in one or more screens of this group. Calls come from the whole dose curve; as a rule, active = well fitted inhibition curve with a large enough effect; inconclusive = small, poorly fitted or top-dose-only effect; inactive = no such curve, though single readings can be large or run the other way. Potency is the fitted concentration of half-maximal effect.

SMILES	HP1b binding inh	BAZ2B block	G9a inh	JMJD2A Tudor	L3MBTL1 inh
O=C1OC2C[C@H]1[C@@H]1C(=O)N(Cc3ccccc3)CCC1C2I (stereo not given in full)	.	.	-22.4%[59 µM]	.	.
COc1ccccc1C1C(C(=O)c2ccc(C)o2)=C(O)C(=O)N1c1cc(C)on1 (stereo not given)	22.3%	?	89.1µM*	-10.3%	.
Cn1nc(CC#N)c2c(=N)n(N)cnc21	2.2%	.	.	31.6µM*	.
C/C(CCC(C)C)=N\Nc1cc(C)c2ccccc2n1	-4.4%	.	?	?	?
COc1ccccc1NC(=O)c1c(NCc2ccc(OC)c(OC)c2OC)sc2c1CCC2	11.2%	-6.1%	?	-30.8%	.
COc1ccc(-c2noc(CNC(=O)COc3cccc(C)c3C)n2)cc1	53.3%	2.0%	-0.5%[59 µM]	-5.2%	.
C=CCNc1nc(N)c(C(=O)c2ccc3c(c2)OCO3)s1	-25.9%	?	50.1µM*	-32.6%	-8.4%
CCCN(C(=O)Cc1nc(N)n[nH]1)C1(C(=O)Nc2ccccc2C)CCCCC1	20.4%	44.7µM*	4.8%[12.7 µM]	?	?
CCOC(=O)c1ccc(NC(=O)c2c(NCc3sccc3C)sc3c2CCCCC3)cc1	-7.6%	44.7µM*	8.91µM*	56.2µM*	.
Cc1ccc(C)c(Nc2ncnc3c2cnn3-c2ccc(F)cc2)c1	48.1%	-0.6%	7.0%[59 µM]	-7.0%	.

High-throughput results: PubChem BioAssay, National Center for Advancing Translational Sciences (NCATS)
